In PubChem BioAssay AID1159580 (chemical genetic matrix, 2015):
Among all 5,500 compounds or so, about 2,000 (36%) were called active. Roughly 18% stayed inconclusive and do not appear here. No stated cut-off is given here; in the data, active means normalized growth mostly below about 0.91 (no sharp cut-off); inconclusive means no clear call, values can overlap the other calls; inactive means mostly above about 0.92. The list shows a part of the results.

Test: chemical genetic growth profiling, strain panel (AID 1159580);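 further: tested at 20 µM; growth read once vehicle control cultures reached saturation at 30 °C; 1 = growth at the plate median or of vehicle wells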
Conditions: S. cerevisiae deletion strains, growth OD

Measured: normalized growth

COc1ccc2c(c1)c(CC(=O)O)c(C)n2Cc1ccc(Cl)cc1
inactive: locus YAL013W, strain DEP1, stronger effect = lower value 0.994 | locus YAL040C, strain CLN3, stronger effect = lower value 0.96 | locus YCL061C, strain MRC1 (second series), stronger effect = lower value 1 | locus YDR150W, strain NUM1, stronger effect = lower value 1.02 | locus YDR363W, strain ESC2, stronger effect = lower value 0.972 | locus YER002W, strain NOP16, stronger effect = lower value 0.999 | locus YGR078C, strain PAC10, stronger effect = lower value 0.981 | locus YGR229C, strain SMI1, stronger effect = lower value 0.941 | locus YMR307W, strain GAS1, stronger effect = lower value 1 | locus YNL175C, strain NOP13, stronger effect = lower value 0.966 | locus YNL197C, strain WHI3, stronger effect = lower value 0.95 | locus YNL224C, strain SQS1, stronger effect = lower value 0.981 | locus YNL322C, strain KRE1, stronger effect = lower value 0.994 | locus YOR083W, strain WHI5 (second series), stronger effect = lower value 0.953 | locus YPL055C, strain LGE1, stronger effect = lower value 0.996 | locus YPL241C, strain CIN2, stronger effect = lower value 0.994
